Lassa entry inh = inhibitors of Lassa virus binding or cell entry; Lassa virus pseudotype entry inhibition, cell reporter; Potency, µM (doses to about 37.9 µM), most hits filed as inhibitors; 300,000 compounds, 1.2% hits; AID 540256; calls by dose curve; tested in HEK293 cells; also: nearly all actives have a fitted effect of over 50% in size
Shiga inhibitor = blocks Shiga toxin action in Vero cells | inhibition, % at 38.7 µM | Vero cells, Shiga toxin protein synthesis inhibition reporter | 290,000 compounds, 9.2% hits; in the data active = inhibition mostly above about 28%, no sharp cut-off; inactive = mostly below about 43%
Cycloheximide cs = counter-screen for Shiga toxin inhibitors: cycloheximide protein synthesis inhibition; AID 2314; cell reporter, cycloheximide protein synthesis inhibition counterscreen; 300,000 compounds, 12% hits; max response, %; in the data active = max response mostly above about 13%, no sharp cut-off; inactive = mostly below about 14%; also: read at 38.3 µM for the half of the compounds with a filed dose
HCV inh = inhibitors of hepatitis C virus infection; Huh7.5.1 HCVcc-Cre infection, luciferase reporter, 44 h; Potency, µM (titrated, usually from 41.8 µM), most hits filed as inhibitors; 340,000 compounds, 3.4% hits; AID 651820; active = well fitted inhibition curve with a large enough effect; inconclusive = small, poorly fitted or top-dose-only effect, or another doubt; inactive = no such curve, though single readings can be large or run the other way
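A cell-based infection assay in which seeded cells (1,000 per well) receive test compound after 4 h, are inoculated with HCVcc-Cre at approximately 0.5 moi, and are incubated 44 h before luminescence detection.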
MARV entry inh = blocks Marburg virus binding to or entry into cells | Potency, µM (titrated, usually from 37.8 µM), usual class: inhibitors | 300,000 compounds, 1.8% hits | AID 540276 | Marburg virus pseudotyped entry inhibition, cell reporter; calls by dose curve; tested in HEK293 cells
FMDV inh = foot and mouth disease virus antiviral activity. 410,000 compounds, 1.2% hits. FMDV antiviral cell-based qHTS. Potency, µM (titrated, usually from 57.9 µM), most hits filed as inhibitors; calls by dose curve; tested in HEK293T cells; also: read-out not given here; nearly all actives have a fitted effect of over 45% in size
Large screens that a line does not name were inactive. A selection: hits, their analogues and other compounds. The true share with any hit is near 13%.

COc1ccc2cc(C(=O)NCc3ccccc3)c(=Nc3ccc(C(=O)O)cc3)oc2c1	HCV inh inconclusive
O=C(Cc1ccc(-c2ccccc2)cc1)NNC(=S)NCc1ccco1	Lassa entry inh inconclusive, Shiga inhibitor 56.0, HCV inh 11.2µM
Cc1sc2ncnc(N3CCC(C(=O)N(CC(C)C)c4nc5ccccc5s4)CC3)c2c1C	HCV inh inconclusive (no result: Shiga inhibitor, Cycloheximide cs)
NC(=O)c1c(NC(=O)c2ccccc2)sc2c1CCN(Cc1ccccc1)C2	Cycloheximide cs 13 (no result: Lassa entry inh, MARV entry inh)
Cc1ccnc(NCc2cc(Cl)ccc2O)c1	none (no result: Lassa entry inh, Shiga inhibitor, Cycloheximide cs, HCV inh, MARV entry inh)
CN(Cc1ccccc1)C(=O)CSc1nc(-c2ccc(F)cc2)cc(C(F)(F)F)n1	MARV entry inh inconclusive (no result: Shiga inhibitor, Cycloheximide cs, HCV inh)
CCOc1ccc(NC(=O)C(CC)n2nc(C)c3c(C)n(-c4ccccc4)nc3c2=O)cc1 (stereo not given)	none
O=C(O)c1ccc2ncsc2c1	Shiga inhibitor 68.0, Cycloheximide cs 26.9
Cc1ccc(CCC(=O)Nc2ccc(N(C)C)cc2)o1	Shiga inhibitor 54, Cycloheximide cs 31 (no result: Lassa entry inh, MARV entry inh)
COc1ccc(-n2nc3cc(C)c(NC(=O)C(C)C)cc3n2)cc1	Shiga inhibitor 69, Cycloheximide cs 36 (no result: Lassa entry inh, HCV inh, FMDV inh)
O=C(/C=C/c1ccc(Br)cc1)NC(=O)c1ccccc1O	Cycloheximide cs 32
COc1ccc(/C=C\C(=O)Nc2ccccc2C(=O)O)cc1OC	MARV entry inh inconclusive, FMDV inh 20µM (no result: Lassa entry inh, Shiga inhibitor, Cycloheximide cs, HCV inh)
CCOC(=O)c1c(C)c(C(=O)Nc2ccccc2)c(C)n1CC	Shiga inhibitor 31.5, Cycloheximide cs 24.3
c1ccc2c(CCNc3ncnc4nc[nH]c34)c[nH]c2c1	Lassa entry inh inconclusive, HCV inh 7.08µM, FMDV inh inconclusive
COc1ccc(CNC(=O)[C@H](C)[C@@H]2C[C@@]2(C)[C@@H](NC(=O)OCc2ccccc2)c2ccccc2)cc1OC	Lassa entry inh inconclusive, HCV inh inconclusive, MARV entry inh inconclusive
CCCC(=O)NC1=C(Cl)C(=O)c2ccccc2C1=O	Lassa entry inh inconclusive, HCV inh 3.2µM, MARV entry inh inconclusive, FMDV inh inconclusive (no result: Shiga inhibitor, Cycloheximide cs)
Cc1c2cnn(CC(=O)O)c(=O)c2c(C)n1Cc1ccccc1	none (no result: Lassa entry inh, MARV entry inh)
COc1ccccc1OCc1ccc(C(=O)NN)cc1	MARV entry inh inconclusive
CCCN1CCN(C(=O)c2noc3c2COc2ccc(C)cc2-3)CC1	Shiga inhibitor 54, Cycloheximide cs 17 (no result: Lassa entry inh, MARV entry inh)
Oc1c(Cl)cc(Cl)cc1CNc1ccc(Br)cn1	Lassa entry inh inconclusive, Shiga inhibitor 73, Cycloheximide cs 32
O=C(NC(=S)NCCC1=CCCCC1)c1ccco1	Shiga inhibitor 107, Cycloheximide cs 37, MARV entry inh inconclusive
CCOc1ccc2nc(SCC(=O)NCc3ccco3)sc2c1	Cycloheximide cs 18.3, HCV inh inconclusive
Cc1ccc(C)c(OCc2cc(C(=O)NC(C)c3cnn(C)c3)no2)c1 (stereo not given)	none
O=C(Nc1cccc(S(=O)(=O)NCc2ccco2)c1)c1ccc(Cl)cc1	HCV inh inconclusive, MARV entry inh inconclusive (no result: Shiga inhibitor, Cycloheximide cs)
S=C(c1ccc(-c2ccc(Cl)cc2Cl)o1)N1CCCC1	Cycloheximide cs 18 (no result: Lassa entry inh, MARV entry inh)
COc1cc(Cn2c3ccc(NC(=S)NCc4ccc(C)cc4)cc3c(=O)n2C)ccc1F	none (no result: Lassa entry inh, Shiga inhibitor, Cycloheximide cs, HCV inh, MARV entry inh)
O=c1cccccc1NN=C1CCCCCC1	Shiga inhibitor 82, Cycloheximide cs 23
COc1cc(C2NC(=S)NC(C)=C2C(=O)OC(C)C)ccc1OC(C)C (stereo not given)	none
COc1cc(/C=N/Nc2nc(Nc3ccccc3)nc(-n3nc(C)cc3C)n2)cc(OC)c1OC	Lassa entry inh 16µM, Shiga inhibitor 45, Cycloheximide cs 18, HCV inh 2.8µM, MARV entry inh 7.3µM
COc1ccc(OC)c(C2=NNC(=NCc3ccc4c(c3)OCO4)SC2)c1	Lassa entry inh inconclusive, HCV inh inconclusive
CN1CCN(C(=O)c2cc3ccccc3oc2=O)CC1	Cycloheximide cs 13.2
Cc1cc(C)c(C#N)c(SCc2ccc([N+](=O)[O-])cc2)n1	none
O=C(NC1C(=O)NNC1c1ccccc1)c1ccc(F)cc1 (stereo not given)	Shiga inhibitor 88, Cycloheximide cs 29
O=c1c2ccccc2nnn1CSc1ccc2c(c1)OCCO2	Lassa entry inh inconclusive, Shiga inhibitor 26, Cycloheximide cs 52
O=C(CC1SC(=O)N(c2ccccc2)C1=O)Nc1cccc2ccccc12 (stereo not given)	Cycloheximide cs 20.7
COc1ccc(CNS(=O)(=O)c2ccc3c(c2)N(C(C)=O)CC(C)S3)cc1 (stereo not given)	Lassa entry inh inconclusive, HCV inh inconclusive, MARV entry inh inconclusive, FMDV inh inconclusive
COC(=O)c1c(C)[nH]c(C(=O)OCC(=O)c2ccc(C)s2)c1C	Lassa entry inh inconclusive, HCV inh 11µM, MARV entry inh inconclusive (no result: Shiga inhibitor, Cycloheximide cs)
COc1ccc(C(=O)Nc2ccccc2C(=O)N2CCCCCC2)cc1	none
O=C(CCCSc1nnc(Nc2ccccc2F)s1)N1CCOCC1	Shiga inhibitor 59, Cycloheximide cs 39, MARV entry inh inconclusive
Cc1ccc(S(=O)(=O)c2ccc(NN)cc2)cc1	MARV entry inh inconclusive
Cc1c(C#N)c(N)c(C(=O)c2ccccc2)n1Cc1ccccc1	none
OC(c1ccccc1)c1nc(-c2cc3ccccc3o2)cs1 (stereo not given)	none (no result: Lassa entry inh, Shiga inhibitor, Cycloheximide cs, HCV inh, MARV entry inh)
COc1ccc(-n2c(N)c(C#N)c3ccc([N+](=O)[O-])cc3c2=O)cc1	Shiga inhibitor active
O=C(Nc1nccs1)C1Cc2ccccc2CN1S(=O)(=O)c1ccc(F)cc1 (stereo not given)	Lassa entry inh inconclusive, Shiga inhibitor 94.1, Cycloheximide cs 48.2, MARV entry inh inconclusive
COc1ccc(NC(=S)Nc2ccc(Oc3ccccc3)cc2)cc1	HCV inh inconclusive, MARV entry inh inconclusive
C#CCSc1nc2sc3c(c2c(=O)n1-c1cccc(OC)c1)CCN(C(C)=O)C3	Lassa entry inh inconclusive (no result: Shiga inhibitor, Cycloheximide cs, HCV inh)
COc1ccc(NC(=S)NCCc2ccccc2)c(OC)c1	HCV inh 22µM
O=C(COC(=O)/C=C/c1ccco1)Nc1ncc(C(F)(F)F)cc1Cl	Lassa entry inh inconclusive, MARV entry inh inconclusive
O=C(C1CCCCC1)N1CCN(S(=O)(=O)c2ccc(Br)cc2)CC1	Lassa entry inh 18µM, MARV entry inh inconclusive, FMDV inh inconclusive
CN(C)c1cccc2c(S(=O)(=O)N3CCCC3)cccc12	Cycloheximide cs 34.4 (no result: Lassa entry inh, MARV entry inh)
O=C1NN(c2ccccc2)C(=O)/C1=C/c1coc2ccccc2c1=O	Lassa entry inh inconclusive, Shiga inhibitor 54, Cycloheximide cs 81, HCV inh inconclusive, MARV entry inh inconclusive, FMDV inh inconclusive
CC1(C)CC(=O)C(C=NCCN2CCN(C(=O)c3ccc(F)cc3)CC2)=C(O)C1	none
Cc1ccc2nc(N)nnc2c1	none (no result: Lassa entry inh, Shiga inhibitor, Cycloheximide cs, HCV inh, MARV entry inh)

Screens from PubChem.
